These results are taken from PMC5700166.

The assay addresses T1, GST-Aq-NF-kB (Amphimedon queenslandica, UniProt A9Y5G7 2-389).
T1 sequence: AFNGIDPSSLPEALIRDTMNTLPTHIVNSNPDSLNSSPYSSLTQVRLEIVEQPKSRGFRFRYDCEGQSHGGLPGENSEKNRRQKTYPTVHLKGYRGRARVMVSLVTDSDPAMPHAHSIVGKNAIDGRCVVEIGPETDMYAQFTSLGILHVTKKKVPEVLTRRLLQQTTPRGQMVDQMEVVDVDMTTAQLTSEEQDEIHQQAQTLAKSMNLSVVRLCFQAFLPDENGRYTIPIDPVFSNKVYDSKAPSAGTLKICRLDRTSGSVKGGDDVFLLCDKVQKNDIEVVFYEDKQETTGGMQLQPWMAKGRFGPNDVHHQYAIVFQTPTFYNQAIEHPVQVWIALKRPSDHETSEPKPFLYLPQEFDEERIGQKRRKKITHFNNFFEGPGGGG
The assay is described as follows: protein-binding microarray (PBM); PBM: ~300 nM protein, 6 mM HEPES pH 7.8, 80 mM KCl, 0.5 mM EDTA, 0.5 mM EGTA, 6% glycerol, 35 ng/ul poly-dIdC, 1% milk, 1 h, room temperature; Ap Aiptasia and Nv Nematostella (sea anemones) / Co Capsaspora / Aq Amphimedon (sponge) / Dm Drosophila / Hu human; RHD is the Rel homology domain; high values mean tight binding. To be noted: dsDNA, one strand shown.
Sequence “CCGATTAACATCAGAAATACCCCTGATGTTAATCGGGTCTTGATTCGCTTGACGCTGCTG” gave a binding signal of 6.25 z-score.

“CCGATTAACATCAAATCATTCCCTGATGTTAATCGGGTCTTGATTCGCTTGACGCTGCTG” displayed a binding signal of 4.36 z-score.

In turn, “CCGATTAACATCAGAATTACCCCTGATGTTAATCGGGTCTTGATTCGCTTGACGCTGCTG” returned a binding signal of 5.49 z-score.

Regarding “CCGATTAACATCAGGGGGGTTAATGATGTTAATCGGGTCTTGATTCGCTTGACGCTGCTG”, the binding signal was 4.51 z-score.

Sequence “CCGATTAACATCAAAATTCCCCCTGATGTTAATCGGGTCTTGATTCGCTTGACGCTGCTG” came in with a binding signal of 9.32 z-score.

On to “CCGATTAACATCAATTCCCCTGATGATGTTAATCGGGTCTTGATTCGCTTGACGCTGCTG”, for which the binding signal was 4.89 z-score.

In the case of “CCGATTAACATCAGGGGAATACCTGATGTTAATCGGGTCTTGATTCGCTTGACGCTGCTG”, the binding signal was found to be 10.5 z-score.

As for “CCGATTAACATCATTCCCGGGAATGATGTTAATCGGGTCTTGATTCGCTTGACGCTGCTG”, the binding signal amounted to 3.95 z-score.

Take “CCGATTAACATCACGAAATCCCCTGATGTTAATCGGGTCTTGATTCGCTTGACGCTGCTG”: the binding signal worked out at 6.39 z-score.

For the sequence “CCGATTAACATCAATCTTCCCCCTGATGTTAATCGGGTCTTGATTCGCTTGACGCTGCTG”, the binding signal came to 6.23 z-score.

“CCGATTAACATCAGAGTTCCCCCTGATGTTAATCGGGTCTTGATTCGCTTGACGCTGCTG” showed a binding signal of 6.05 z-score.

“CCGATTAACATCAGGGGATAACCTGATGTTAATCGGGTCTTGATTCGCTTGACGCTGCTG”: the binding signal amounted to 7.32 z-score.

The sequence “CCGATTAACATCAGGGGATTCCATGATGTTAATCGGGTCTTGATTCGCTTGACGCTGCTG” gave a binding signal of 6.89 z-score.

“CCGATTAACATCAAGGGGGATATTGATGTTAATCGGGTCTTGATTCGCTTGACGCTGCTG” showed a binding signal of 6.15 z-score.

With “CCGATTAACATCAGGGGGGAAAATGATGTTAATCGGGTCTTGATTCGCTTGACGCTGCTG”, the binding signal turned out to be 6.28 z-score.

On to “CCGATTAACATCAAAATCCCCCTTGATGTTAATCGGGTCTTGATTCGCTTGACGCTGCTG”, for which the binding signal was 8.68 z-score.

Consider “CCGATTAACATCAGGGGTATTTATGATGTTAATCGGGTCTTGATTCGCTTGACGCTGCTG”, for which the binding signal turned out to be 5.15 z-score.

On to “CCGATTAACATCAGGGAGTTTTATGATGTTAATCGGGTCTTGATTCGCTTGACGCTGCTG”, for which the binding signal worked out at 6.93 z-score.

As for “CCGATTAACATCAAGGGGGTTTCTGATGTTAATCGGGTCTTGATTCGCTTGACGCTGCTG”, the binding signal is 7.81 z-score.

Regarding “CCGATTAACATCAAAACTCCCCGTGATGTTAATCGGGTCTTGATTCGCTTGACGCTGCTG”, the binding signal is 6.24 z-score.

For “CCGATTAACATCAATTTTCCCCATGATGTTAATCGGGTCTTGATTCGCTTGACGCTGCTG”, the binding signal was determined as 5.53 z-score.

“CCGATTAACATCAAAAAATCCCATGATGTTAATCGGGTCTTGATTCGCTTGACGCTGCTG”: the binding signal came to 5.43 z-score.

Turning to “CCGATTAACATCAGGGGAAAGAATGATGTTAATCGGGTCTTGATTCGCTTGACGCTGCTG”, the binding signal came out at 4.87 z-score.

As for “CCGATTAACATCAATTTTCCCACTGATGTTAATCGGGTCTTGATTCGCTTGACGCTGCTG”, the binding signal was 3.35 z-score.

In turn, “CCGATTAACATCAAATTTCCCATTGATGTTAATCGGGTCTTGATTCGCTTGACGCTGCTG” returned a binding signal of 4.29 z-score.

The sequence “CCGATTAACATCAACAAAATCCCTGATGTTAATCGGGTCTTGATTCGCTTGACGCTGCTG” displayed a binding signal of 3.47 z-score.

As for “CCGATTAACATCAGGGGAAAACATGATGTTAATCGGGTCTTGATTCGCTTGACGCTGCTG”, the binding signal worked out at 6.17 z-score.

On to “CCGATTAACATCAGGCCTTTCCCTGATGTTAATCGGGTCTTGATTCGCTTGACGCTGCTG”, for which the binding signal is 6.74 z-score.

“CCGATTAACATCAGGGAGTACCCTGATGTTAATCGGGTCTTGATTCGCTTGACGCTGCTG” yielded a binding signal of 6.66 z-score.

As to “CCGATTAACATCAGGACGTCCCCTGATGTTAATCGGGTCTTGATTCGCTTGACGCTGCTG”, the binding signal worked out at 7.4 z-score.

“CCGATTAACATCACAAAAAACCCTGATGTTAATCGGGTCTTGATTCGCTTGACGCTGCTG”: the binding signal amounted to 5.58 z-score.

For “CCGATTAACATCAGATAATCCCCTGATGTTAATCGGGTCTTGATTCGCTTGACGCTGCTG”, the binding signal came out at 7.45 z-score.

The sequence “CCGATTAACATCAGGGAAAGACCTGATGTTAATCGGGTCTTGATTCGCTTGACGCTGCTG” came in with a binding signal of 7.5 z-score.

Consider “CCGATTAACATCAGGGGAAAAGATGATGTTAATCGGGTCTTGATTCGCTTGACGCTGCTG”, for which the binding signal came to 4.78 z-score.

“CCGATTAACATCAGCAATCCCCCTGATGTTAATCGGGTCTTGATTCGCTTGACGCTGCTG” yielded a binding signal of 5.16 z-score.

Sequence “CCGATTAACATCAAGGGGGAATCTGATGTTAATCGGGTCTTGATTCGCTTGACGCTGCTG” returned a binding signal of 6.38 z-score.

Sequence “CCGATTAACATCAATAAAACCCCTGATGTTAATCGGGTCTTGATTCGCTTGACGCTGCTG” came in with a binding signal of 5.25 z-score.

For “CCGATTAACATCACAAAATTCCCTGATGTTAATCGGGTCTTGATTCGCTTGACGCTGCTG”, the binding signal was determined as 6.82 z-score.

“CCGATTAACATCAAGAGATTCCCTGATGTTAATCGGGTCTTGATTCGCTTGACGCTGCTG” returned a binding signal of 4.06 z-score.

On to “CCGATTAACATCAAGGGGAATTCTGATGTTAATCGGGTCTTGATTCGCTTGACGCTGCTG”, for which the binding signal came out at 8.42 z-score.
